# The supplement of paper PMC10646978
# ± gives the standard deviation.
# Legend:
# Details in all cases: modulator concentration 10 µM
# [1] = test system: RAW-Dual (murine macrophage reporter line); assay: NF-kB reporter (SEAP) activity fold change vs agonist alone; higher = enhanced NF-kB activity
# Procedure, shortened: (§1)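 Overnight stimulation with a PRR agonist followed pre-incubation for 1 hour at 37 °C with compound at 10 μM final. This was done in RAW-Dual murine macrophage reporter cells seeded at 50 000 per well in 384-well plates. NF-κB (SEAP, QUANTI-Blue absorbance at 620 nm) and IRF (Lucia luciferase, QUANTI-Luc luminescence) were read from the supernatant. Each reporter's fold change relative to the mean agonist-only control on the same plate was averaged over replicate plates.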
# [2] = test system: RAW-Dual (murine macrophage reporter line); assay: IRF reporter (Lucia luciferase) activity fold change vs agonist alone; higher = enhanced IRF activity
# Procedure, shortened: as §1
# [3] = test system: RAW-Dual (murine macrophage reporter line); assay: viability score (confluency relative to resting cells, overnight) (fraction); higher = more viable, active = viable (0.7 or more)
# Procedure, shortened: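 In 384-well plates, RAW-Dual macrophages received compound at a final 10 μM overnight. Two confluency masks were then made with IncuCyte software from IncuCyte images of all imaged wells. The viability score is defined as confluency relative to resting cells. Passing the cutoff required both masks to lie above 70% of resting cells.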
# [4] = agonist: CpG ODN 1826 0.5 ug/mL
Compound,"NF-kB reporter [1, 4]",NF-kB reporter ([1]; agonist: LPS 0.1 ug/mL),NF-kB reporter ([1]; agonist: MPLA […]),IRF reporter ([2]; agonist: 3'3'-cGAMP 10 ug/mL),IRF reporter ([2]; agonist: LPS 0.1 ug/mL),IRF reporter ([2]; agonist: MPLA […]),viability score [3]
O=C1C(=CNCCN2CCOCC2)C(C(F)(F)F)=NN1c1nc2ccccc2s1,0.967 ± 0.079,1.01 ± 0.056,0.863 ± 0.06,0.947 ± 0.044,1.32 ± 0.17,0.98 ± 0.065,1.01 (active)
O=c1c(O)c(-c2ccc(O)cc2O)oc2cc(O)cc(O)c12,1.03 ± 0.28,1.1 ± 0.066,1.01 ± 0.085,0.739 ± 0.027,1.11 ± 0.21,1.14 ± 0.14,1 (active)
NC(=O)COc1ccc(Nc2nnc(-c3ccccc3)c3ccccc23)cc1,0.782 ± 0.083,0.806 ± 0.051,1.08 ± 0.093,0.747 ± 0.034,1.19 ± 0.069,1.23 ± 0.14,1.01 (active)
CCOC(N)=O,0.962 ± 0.13,1.09 ± 0.24,0.948 ± 0.068,0.927 ± 0.057,1.32 ± 0.28,1.02 ± 0.14,1.01 (active)
Fc1ccc(Nc2nc(NN=Cc3c[nH]nc3-c3ccccc3)nc(N3CCOCC3)n2)cc1,0.537 ± 0.044,0.981 ± 0.071,2.12 ± 0.2,1 ± 0.1,1.57 ± 0.21,2.78 ± 0.4,0.875 (active)
COc1ccc(-c2coc3cc(O)cc(O)c3c2=O)cc1,1.87 ± 0.54,1.27 ± 0.083,1.73 ± 0.13,0.919 ± 0.071,1.32 ± 0.18,1.37 ± 0.14,0.623 (inactive)
O=c1c(-c2ccccc2)coc2cc(O)ccc12,1.2 ± 0.089,1.09 ± 0.11,1.13 ± 0.049,0.886 ± 0.051,1 ± 0.11,0.973 ± 0.097,1 (active)
CN(C)[C@@H](CCOc1cccc2ccccc12)c1ccccc1.Cl,0.603 ± 0.11,1.01 ± 0.17,0.66 ± 0.044,0.47 ± 0.015,1.25 ± 0.11,0.854 ± 0.068,0.178 (inactive)
NC(=S)c1cc2ccc(O)cc2oc1=O,0.808 ± 0.16,1.01 ± 0.082,2.26 ± 1.2,0.925 ± 0.043,0.979 ± 0.12,1.05 ± 0.11,1.01 (active)
COc1cc2c3cc1Oc1cc(ccc1O)OC1c4c(cc(OC)c(O)c4Oc4ccc(cc4)CC3N(C)CC2)CCN1C (stereo not given),0.191 ± 0.011,1.05 ± 0.064,1.03 ± 0.084,0.793 ± 0.034,1.47 ± 0.23,1.34 ± 0.13,0.995 (active)
CC(Oc1ccccc1)C(=O)NC1CC(C)(C)NC(C)(C)C1 (stereo not given),0.76 ± 0.059,0.966 ± 0.085,1.06 ± 0.1,0.993 ± 0.045,1.26 ± 0.079,1.35 ± 0.14,1.02 (active)
Cc1ccc(C2(c3ccc(C)cc3)CC2C(=O)Nc2ccncc2)cc1 (stereo not given),0.811 ± 0.095,0.865 ± 0.076,0.908 ± 0.033,0.764 ± 0.045,1.04 ± 0.09,1.02 ± 0.074,1 (active)
O=C(c1ccc(-c2nc3ccccc3s2)s1)N1CCOCC1,1.08 ± 0.11,1.02 ± 0.15,1.16 ± 0.17,0.879 ± 0.06,1.19 ± 0.25,1.21 ± 0.44,0.964 (active)
O=C(NCC1CCCN1c1nccs1)C1CC1 (stereo not given),0.946 ± 0.045,1.02 ± 0.12,1.13 ± 0.084,0.973 ± 0.07,1.03 ± 0.23,1.18 ± 0.54,0.99 (active)
O=c1cc2c(nn1CC1CCN(CC3(O)CCOCC3)CC1)CCCC2,1.08 ± 0.1,0.988 ± 0.099,0.918 ± 0.066,1.08 ± 0.063,1.21 ± 0.075,1.04 ± 0.17,1.01 (active)
CN(C)C(=O)c1cc2cnc(Nc3ccc(N4CCNCC4)cn3)nc2n1C1CCCC1,0.832 ± 0.036,0.887 ± 0.11,0.941 ± 0.071,0.987 ± 0.046,1.35 ± 0.29,1.53 ± 0.49,0.711 (active)
Cc1cn([C@@H]2C[C@@H](O)[C@H](CO)O2)c(=O)[nH]c1=O,1.12 ± 0.086,0.998 ± 0.054,1.01 ± 0.065,1.09 ± 0.18,0.886 ± 0.04,0.82 ± 0.15,1.01 (active)
COc1ccc2c3c([nH]c2c1)C(=O)CCC3,1.43 ± 0.11,0.785 ± 0.066,1.12 ± 0.11,0.732 ± 0.067,0.561 ± 0.12,0.464 ± 0.11,0.843 (active)
COc1cc(Nc2ncc(F)c(Nc3ccc4c(n3)N(COP(=O)(O)O)C(=O)C(C)(C)O4)n2)cc(OC)c1OC,0.724 ± 0.063,0.825 ± 0.072,1.12 ± 0.1,0.869 ± 0.098,1.18 ± 0.22,1.25 ± 0.35,0.931 (active)
COc1ccc(OC)c(CN2CCCC(O)C2)c1 (stereo not given),1.19 ± 0.075,1.01 ± 0.081,0.942 ± 0.027,0.963 ± 0.055,1.07 ± 0.061,1.06 ± 0.1,1 (active)
COc1cc2nc(N3CCN(C(=O)C4CCCO4)CC3)nc(N)c2cc1OC.Cl (stereo not given),0.503 ± 0.069,0.98 ± 0.24,0.904 ± 0.054,0.913 ± 0.055,1.34 ± 0.31,1.07 ± 0.14,0.988 (active)
C[C@@H](O)[C@H]1C(=O)N2C(C(=O)O)=C(SCCNC=N)C[C@H]12.O,0.988 ± 0.074,1.01 ± 0.049,0.981 ± 0.034,0.897 ± 0.086,1.04 ± 0.089,1.25 ± 0.14,0.999 (active)
O=C1Cc2cc(NC(=O)c3ccc(OC(F)(F)F)cc3)ccc2N1,1.19 ± 0.083,0.929 ± 0.076,0.998 ± 0.068,0.643 ± 0.034,0.959 ± 0.059,0.99 ± 0.13,1 (active)
Br.CCCc1cc(-c2nc(-c3ccc(C)cc3)cs2)ccn1,1.09 ± 0.18,1.24 ± 0.12,1.08 ± 0.15,1.04 ± 0.069,1.3 ± 0.22,1.65 ± 0.32,0.993 (active)
O=c1c(-n2ccnn2)c[nH]n1-c1cc(N2CCOCC2)ncn1,0.74 ± 0.2,0.846 ± 0.046,0.853 ± 0.054,0.878 ± 0.04,1.09 ± 0.26,1.09 ± 0.15,1 (active)
